# Results taken from PubChem BioAssay (NCATS).
# Where “and” joins values, the source holds several entries; their conditions need not be identical. Equal values may be shown once. Records with an inconclusive call do not appear. A call without a number means that no potency is given here. Unmarked numbers belong to inactive results. Calls of active or inactive are those of the source. Unless noted, calls follow the shape of the dose curve; as a rule, active = well fitted curve in the direction sought with a large enough effect; inconclusive = small, poorly fitted or top-dose-only effect, or another doubt; inactive = no such curve, though single readings can be large; an effect the other way counts as inactive or inconclusive.
# Assays:
# [1] = target: Muscarinic acetylcholine receptor M1 (Rattus norvegicus) (UniProt P08482); assay: qHTS Assay for Antagonists of Acetylcholine Muscarinic M1 Receptor: Kinetic Measurement of Intracellular Calcium Response (AID 943); also: nearly all actives have a fitted effect of over 75% in size; also: potency is read from the fitted curve at half-maximal effect
# How it was run: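 Intracellular calcium flux, recorded with Fluo-4 in a kinetic plate reader, served as signal; the response to carbachol at EC80 (100 nM final) was taken as maximal over minimal fluorescence after a 10 min compound pre-incubation in rat M1-CHO cells.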
# [2] = qHTS Assay for Identification of Small Molecule Antagonists for NFkB Signaling Pathway (AID 895; active = well fitted inhibition curve with a large enough effect in the signal ratio, with a control signal flat, not every such curve was filed as active; the % refers to the signal ratio; also: potency is read from the fitted curve at half-maximal effect)
# How it was run: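 Beta-lactamase reporter read-out (460 and 530 nm emission ratio, 405 nm excitation, 2 hrs substrate loading RT) after 5 hr stimulation with 10 pM TNF alpha in compound-treated NFkB-bla ME-180 cells in low-serum medium.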
# [3] = target: Cytochrome P450 3A4 (Homo sapiens) (UniProt P08684); assay: qHTS Assay for Inhibitors and Substrates of Cytochrome P450 3A4 (AID 884); also: nearly all actives have a fitted effect of over 50% in size; also: potency is read from the fitted curve at half-maximal effect
# How it was run: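 20 nM human CYP3A4 with 25 uM Luciferin-PPXE (at KM) in 200 mM KPO4, preincubated 10 min with compound; NADPH regeneration started a 60 min RT reaction. Luciferin detected by luminescence, normalized to 57 uM ketoconazole as full inhibition.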
# [4] = qHTS Assay for Identification of Small Molecule Agonists for Hypoxia Response Element Signaling Pathway (AID 914; active = well fitted activation curve with a large enough effect in the signal ratio, with a control signal flat, not every such curve was filed as active; the % refers to the signal ratio); details: ME-180 (cervical carcinoma) HRE-bla reporter, beta-lactamase ratio, CoCl2, 17 h; active compounds read high
# How it was run: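 Read-out: CCF4 FRET ratio of 460nm to 530nm emission (excitation 405nm) after 2.5 hours at room temperature, taken from HRE-bla ME-180 cells that had been exposed to compound and EC50 CoCl2 for 17 hours.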
# [5] = target: Cytochrome P450 2C9 (Homo sapiens) (UniProt P11712); assay: qHTS Assay for Inhibitors and Substrates of Cytochrome P450 2C9 (AID 883); also: nearly all actives have a fitted effect of over 60% in size; also: potency is read from the fitted curve at half-maximal effect
# How it was run: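 Luminescent read-out of deoxyluciferin hydroxylation, normalized to 57uM sulphaphenazole (AC100). Reaction: 10nM enzyme, 100uM Luciferin-H (equal to KM), 25mM KPO4, 10 min compound preincubation, then 60 min with NADPH regeneration, both at 37C.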
# [6] = target: Cytochrome P450 2C19 (Homo sapiens) (UniProt P33261); assay: qHTS Assay for Inhibitors and Substrates of Cytochrome P450 2C19 (AID 899); also: nearly all actives have a fitted effect of over 60% in size; also: potency is read from the fitted curve at half-maximal effect
# How it was run: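 Luminescence readout of luciferin formed from 10uM Luciferin-H EGE (KM level) by 5 nM CYP2C19 in 50mM KPO4. 60 min NADPH-driven reaction at 37C after 10 min compound preincubation; data scaled to 57uM ketoconazole inhibition.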
# [7] = target: Ubiquitin carboxyl-terminal hydrolase 1 (Homo sapiens) (UniProt O94782); assay: Inhibitors of USP1/UAF1: Pilot qHTS (AID 504865); also: potency is read from the fitted curve at half-maximal effect; nearly all actives have a fitted effect of over 35% in size
# How it was run: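 1nM USP1/UAF1 + cpd, 15 min RT; start w/ Ub-Rho 150nM final; kinetic FL 480/540 nm, 6 reads q60 s. Buffer 50mM HEPES pH 7.8, 0.5mM EDTA, 1mM TCEP, 0.01% Tween-20, 0.1 mg/ml BSA.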
# Cytochrome P450 2C9 (Homo sapiens), sequence (P11712 whole entry, looked up): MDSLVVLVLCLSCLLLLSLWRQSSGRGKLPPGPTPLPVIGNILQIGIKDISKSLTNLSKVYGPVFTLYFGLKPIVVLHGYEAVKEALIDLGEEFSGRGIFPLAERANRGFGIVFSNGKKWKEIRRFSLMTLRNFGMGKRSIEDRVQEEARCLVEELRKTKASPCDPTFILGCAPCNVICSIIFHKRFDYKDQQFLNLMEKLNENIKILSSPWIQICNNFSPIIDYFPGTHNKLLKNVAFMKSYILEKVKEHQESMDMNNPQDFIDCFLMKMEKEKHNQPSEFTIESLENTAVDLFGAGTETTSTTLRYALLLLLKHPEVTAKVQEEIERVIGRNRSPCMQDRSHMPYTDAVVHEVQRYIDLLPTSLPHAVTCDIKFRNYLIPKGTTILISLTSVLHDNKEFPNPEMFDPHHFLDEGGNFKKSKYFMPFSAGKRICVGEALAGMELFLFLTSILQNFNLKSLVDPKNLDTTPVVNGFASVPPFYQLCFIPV
# Muscarinic acetylcholine receptor M1 (Rattus norvegicus), sequence (P08482 whole entry, looked up): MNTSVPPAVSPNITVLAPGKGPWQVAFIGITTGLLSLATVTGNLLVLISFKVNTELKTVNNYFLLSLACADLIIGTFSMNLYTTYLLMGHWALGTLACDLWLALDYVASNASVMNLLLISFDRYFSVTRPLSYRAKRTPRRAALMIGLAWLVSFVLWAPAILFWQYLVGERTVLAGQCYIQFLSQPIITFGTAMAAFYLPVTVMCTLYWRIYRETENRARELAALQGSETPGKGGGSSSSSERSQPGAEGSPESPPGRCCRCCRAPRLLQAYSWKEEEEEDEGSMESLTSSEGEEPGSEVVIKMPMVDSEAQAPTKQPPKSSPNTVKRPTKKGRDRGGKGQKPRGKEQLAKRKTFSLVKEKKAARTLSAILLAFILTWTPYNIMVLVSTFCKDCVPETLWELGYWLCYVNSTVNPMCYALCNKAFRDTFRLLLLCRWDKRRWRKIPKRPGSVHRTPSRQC
# Cytochrome P450 2C19 (Homo sapiens), sequence (P33261 whole entry, looked up): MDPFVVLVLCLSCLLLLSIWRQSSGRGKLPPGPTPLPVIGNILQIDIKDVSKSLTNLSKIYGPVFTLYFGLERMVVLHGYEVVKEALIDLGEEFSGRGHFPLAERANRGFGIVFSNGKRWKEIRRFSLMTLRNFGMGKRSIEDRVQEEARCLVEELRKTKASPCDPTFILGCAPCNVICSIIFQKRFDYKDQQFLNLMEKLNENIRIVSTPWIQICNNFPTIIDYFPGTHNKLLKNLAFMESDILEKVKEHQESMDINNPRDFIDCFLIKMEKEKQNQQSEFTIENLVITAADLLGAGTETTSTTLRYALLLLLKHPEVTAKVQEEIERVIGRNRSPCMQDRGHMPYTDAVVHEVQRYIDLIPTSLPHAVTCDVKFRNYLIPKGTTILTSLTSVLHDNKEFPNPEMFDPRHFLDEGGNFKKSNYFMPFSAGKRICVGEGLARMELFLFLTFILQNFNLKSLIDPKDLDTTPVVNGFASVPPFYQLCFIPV
# Cytochrome P450 3A4 (Homo sapiens), sequence (P08684 whole entry, looked up): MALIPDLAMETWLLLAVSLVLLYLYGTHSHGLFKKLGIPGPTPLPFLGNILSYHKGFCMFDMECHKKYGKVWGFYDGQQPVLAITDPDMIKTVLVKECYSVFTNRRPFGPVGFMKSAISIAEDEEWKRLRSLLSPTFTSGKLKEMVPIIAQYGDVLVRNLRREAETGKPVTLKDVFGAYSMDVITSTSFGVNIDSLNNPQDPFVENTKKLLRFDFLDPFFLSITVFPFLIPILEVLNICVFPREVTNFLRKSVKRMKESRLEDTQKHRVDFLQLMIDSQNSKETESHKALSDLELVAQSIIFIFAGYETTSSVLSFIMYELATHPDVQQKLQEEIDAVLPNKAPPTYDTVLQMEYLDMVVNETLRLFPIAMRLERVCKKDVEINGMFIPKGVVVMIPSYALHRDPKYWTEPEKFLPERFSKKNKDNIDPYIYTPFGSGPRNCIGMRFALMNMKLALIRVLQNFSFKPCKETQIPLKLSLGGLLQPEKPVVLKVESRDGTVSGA
# Ubiquitin carboxyl-terminal hydrolase 1 (Homo sapiens), sequence (O94782 whole entry, looked up): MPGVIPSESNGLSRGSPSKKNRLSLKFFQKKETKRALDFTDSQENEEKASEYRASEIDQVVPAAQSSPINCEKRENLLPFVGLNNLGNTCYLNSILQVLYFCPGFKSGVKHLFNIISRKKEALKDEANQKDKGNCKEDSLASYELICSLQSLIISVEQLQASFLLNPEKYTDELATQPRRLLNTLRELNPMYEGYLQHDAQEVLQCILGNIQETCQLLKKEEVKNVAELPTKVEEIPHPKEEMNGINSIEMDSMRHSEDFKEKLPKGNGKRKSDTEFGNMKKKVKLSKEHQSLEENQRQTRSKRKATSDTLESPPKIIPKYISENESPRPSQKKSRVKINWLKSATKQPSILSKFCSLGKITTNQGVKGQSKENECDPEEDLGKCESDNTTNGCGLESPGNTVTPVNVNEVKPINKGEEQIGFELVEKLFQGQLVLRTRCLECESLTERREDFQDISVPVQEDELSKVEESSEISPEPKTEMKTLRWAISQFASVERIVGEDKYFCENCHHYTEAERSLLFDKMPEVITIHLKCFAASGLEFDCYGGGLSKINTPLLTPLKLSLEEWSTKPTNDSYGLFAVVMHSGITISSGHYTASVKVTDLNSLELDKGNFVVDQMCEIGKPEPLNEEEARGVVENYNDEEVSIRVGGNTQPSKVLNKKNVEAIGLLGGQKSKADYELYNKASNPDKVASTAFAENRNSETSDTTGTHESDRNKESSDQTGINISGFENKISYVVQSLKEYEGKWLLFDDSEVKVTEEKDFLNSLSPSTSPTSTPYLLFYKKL
compound,measurement,setting,value
O=C(O)[C@H]1[C@H](C(=O)O)[C@H]2CC[C@@H]1O2,Potency,[1],inactive
NC[C@H](O)c1cc(O)c(O)cc1F,Potency,[2],inactive
CN1C[C@@H](CS(=O)(=O)N(C)C)C[C@H]2c3cccc4c3c(cn4C)C[C@@H]21,Potency,[2],inactive
C#CCN[C@@H](C)Cc1ccccc1,Potency,[3],inactive
same,Potency,[1],inactive
Cc1nc2ccccc2cc1C[N+]12CN3CN(CN(C3)C1)C2,activation,[4],9.32%
N=C(N)SCc1ccc(Cl)c2ccccc12 (tested in a mixture with another compound),Potency,[5],3980 nM (active)
COc1cc(C[C@H](C)N)c(OC)cc1I,activation,[4],2.02% and -7.45%
same,Potency,[1],891 nM (active)
C[C@@]12CC[C@H]3[C@@H](CCC4=C(O)C(=O)CC[C@]43C)[C@H]1CCC2=O,Potency,[2],inactive
O=C(C[C@H](c1ccccc1)c1c(O)c2ccccc2oc1=O)c1ccccc1,Potency,[5],631 nM (active)
C[C@]12CC[C@H](O)CC1=CC[C@@H]1[C@H]2CC[C@]2(C)C(=O)CC[C@H]12,Potency,[2],inactive
C[C@@H]1Cc2cc3c(cc2C(c2ccc(N)cc2)=NN1)OCO3,Potency,[3],2510 nM (active)
same,Potency,[6],2000 nM (active)
Oc1ccc2c3c1O[C@@H]1c4[nH]c5c(c4C[C@@]4(O)[C@@H](C2)N(CC2CC2)CC[C@]314)C[C@]1(O)[C@@H]2Cc3ccc(O)c4c3[C@@]1(CCN2CC1CC1)[C@H]5O4,Potency,[2],inactive
same,Potency,[1],inactive
C[C@@]12CC[C@H]3[C@@H](CC=C4C[C@H](OS(=O)(=O)O)CC[C@]43C)[C@H]1CCC2=O,Potency,[2],inactive
same,Potency,[1],inactive
N[C@H](Cn1oc(=O)[nH]c1=O)C(=O)O,Potency,[5],inactive
same,Potency,[6],inactive
N[C@H](CCl)C(=O)O,Potency,[1],inactive
COc1ccc2c(c1O)-c1cccc3c1[C@H](C2)N(C)CC3,Potency,[2],inactive
CCN(CC)c1ncnc2c1ncn2[C@@H]1O[C@@H](COP(=O)(O)OP(=O)(O)C(Br)(Br)P(=O)(O)O)[C@H](O)[C@@H]1O,Potency,[1],inactive
CC(=O)c1c(O)c(C)c(O)c(Cc2c(O)c3c(c(C(=O)/C=C\c4ccccc4)c2O)OC(C)(C)C=C3)c1O,Potency,[5],631 nM (active)
same,Potency,[3],6310 nM (active)
same,Potency,[2],794 nM (active)
same,Potency,[6],2000 nM (active)
same,Potency,[1],inactive
same,Potency,[7],79400 nM (active)
N[C@H](Cn1cc(I)c(=O)[nH]c1=O)C(=O)O,Potency,[5],inactive
same,Potency,[6],inactive
O=C(O)[C@H]1CCN1,Potency,[5],inactive
same,Potency,[3],inactive
same,Potency,[2],inactive
same,Potency,[1],inactive
C[C@@H]1O[C@H]1P(=O)(O)O,Potency,[5],inactive
same,Potency,[1],inactive
COC(=O)[C@H](N)CCCN=C(N)N[N+](=O)[O-],Potency,[2],inactive
COc1cc2c(cc1OC)[C@@]13CCN4C=C5CCO[C@H]6CC(=O)N2[C@@H]1[C@@H]6[C@H]5C[C@H]43,activation,[4],-4.7%
